# Results filed as inconclusive are left out. Values without a mark were called inactive. Activity calls are given as the source filed them. Calls follow the shape of the dose curve; as a rule, active = well fitted inhibition curve with a large enough effect; inconclusive = small, poorly fitted or top-dose-only effect; inactive = flat fitted curve, though single readings scatter.
# System: CP252
# Experiment: qHTS profiling for inhibitors of Plasmodium falciparum proliferation (AID 504749); also: nearly all actives have a fitted effect of over 60% in size;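 as to activity, negative = inhibition: 0% = DMSO vehicle and full inhibition = artemisinin control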
# Conditions: P. falciparum in erythrocytes, SYBR Green DNA, 72 h; series mostly up to 28.7 µM; activity, negative = inhibition: at the top concentration
# Outline: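 In a 72 h erythrocytic culture (37 C, humidified, 5% CO2) at 2.5% hematocrit and 0.3% starting parasitemia, compounds were tested; SYBR Green I in detergent lysis buffer stained parasite DNA overnight.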
# Potency is read from the fitted curve at half-maximal effect.
SMILES,"activity, negative = inhibition [%]",Potency
CCCCCCCC/C=C\CCCCCCCC(=O)O,6.07,
COC(F)(F)C(Cl)Cl,6.78,
Nc1ncnc2c1ncn2[C@@H]1O[C@H](COP(=O)(O)OP(=O)(O)OP(=O)(O)O)[C@@H](O)[C@H]1O,2.77,
Nc1c(N=Nc2ccc(-c3ccc(N=Nc4cc(S(=O)(=O)O)c5ccccc5c4N)cc3)cc2)cc(S(=O)(=O)O)c2ccccc12,2.72,
C#CCOc1ccc2c(C)cc(=O)oc2c1,0.446,
CC(O)CO (stereo not given),9.89,
COc1ccc2c3c1O[C@H]1C[C@@H](O)C=C[C@@]31CCN(C)C2,0.921,
O=S(=O)(O)O,-8.75,
CCCCCCCCCCCCCCCC(=O)OCC(COC(=O)CCCCCCCCCCCCCCC)OC(=O)CCCCCCCCCCCCCCC,1.95,
O=C(O)CN(CCN(CC(=O)O)CC(=O)O)CC(=O)O,0.371,
CCCCCCC(O)C/C=C/CCCCCCCC(=O)O (stereo not given),2.21,
C=CCSSSCC=C,-1.03,
CCC(=O)NCCC1CCc2ccc3c(c21)CCO3 (stereo not given),2.45,
C[C@@H]1CCC2[C@@H](C)[C@@H](O)O[C@@H]3O[C@@]4(C)CC[C@@H]1[C@@]23OO4 (stereo not given in full),,0.0025 µM (active)
CCCCC/C=C\C/C=C\CCCCCCCC(=O)O,6.76,
CCCC(=O)O[C@]1(C(=O)CCl)[C@H](C)C[C@@H]2[C@H]3CCC4=CC(=O)C=C[C@]4(C)[C@@]3(F)C(=O)C[C@@]21C,,3.16 µM (active)
CCOc1ccc(N=Nc2ccc(N)cc2N)cc1,10.5,
NC(=O)c1ncn(C2OC(CO)C(O)C2O)n1 (stereo not given),-5.31,
COCC(=O)Nc1cc(Sc2ccccc2)ccc1N=C(NC(=O)OC)NC(=O)OC,-1.91,
CC1=C(/C=C/C(C)=C/C=C/C(C)=C/C=C/C=C(C)/C=C/C=C(C)/C=C/C2=C(C)CCCC2(C)C)C(C)(C)CCC1,-2.05,
Cc1ccccc1OCC(O)CNCCOc1ccc(C(N)=O)cc1 (stereo not given),0.818,
CCCCCCCC(=O)O,5.32,
CC1=CCC(C(C)(C)O)CC1 (stereo not given),-0.397,
CC(NNC(=O)c1ccccc1)c1ccccc1 (stereo not given),-29,
CCOc1ccc2c(c1)C(C)=CC(C)(C)N2,-12,
CO[C@H]1C[C@@H]2CC[C@@H](C)[C@@](O)(O2)C(=O)C(=O)N2CCCC[C@H]2C(=O)O[C@H]([C@H](C)C[C@@H]2CC[C@@H](OCCO)[C@H](OC)C2)CC(=O)[C@H](C)/C=C(\C)[C@@H](O)[C@@H](OC)C(=O)[C@H](C)C[C@H](C)/C=C/C=C/C=C/1C,,1.26 µM (active)
COC(=O)CCC(=O)CN,-5.93,
Cc1ccccc1,0.874,
CCCCC(C)(O)C/C=C/[C@H]1[C@H](O)CC(=O)[C@@H]1CCCCCCC(=O)OC (stereo not given in full),-4.24,
O=C(O)c1cc(O)c2c(c1)[O][Bi][O]2,7.85,

# — PubChem BioAssay (NCATS)
